Experimental data taken from PubChem BioAssay.
Values without a mark were called inactive. For some of these results: Measured potencies and affinities stand elsewhere. Activity calls are given as the source filed them. Unless noted, no rule for the calls is given here.

Legend:
[1] = antimalarial activity against Dd2 strain (AID 2302;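 active = growth inhibition above 50% at the single 2 µM test dose, taken to imply half-maximal potency below 2 µM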;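 also: 0% = DMSO untreated growth and 100% = chloroquine plus artemisinin killed control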); conditions: P. falciparum Dd2 in RBCs, LDH growth readout, 72 h; at 2 µM; hits give high values
[2] = human hepatoma cell viability loss – ATP luminescence, cytotoxicity control for P. falciparum antimalarial project, primary screen (AID 2303;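 active = inhibition above 50%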;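 also: 0% = DMSO wells and 100% = digitonin-killed cells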); conditions: HepG2 viability, 24-48 h, at 10 µM, hits give high values
[3] = molecular target: L-lactate dehydrogenase (Plasmodium falciparum (isolate CDC / Honduras)) (UniProt Q27743); assay: PfLDH activity inhibition – cell lysate, 3D7 strain, counter-screen for P. falciparum growth inhibition project (AID 2304);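 also: 0% = vehicle and 100% = reference inhibitor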; conditions: P. falciparum 3D7 crude extract, LDH APAD/NBT absorbance; at 2 µM; hits give high values
Sequence of L-lactate dehydrogenase (Plasmodium falciparum (isolate CDC / Honduras)) (Q27743 whole entry, looked up): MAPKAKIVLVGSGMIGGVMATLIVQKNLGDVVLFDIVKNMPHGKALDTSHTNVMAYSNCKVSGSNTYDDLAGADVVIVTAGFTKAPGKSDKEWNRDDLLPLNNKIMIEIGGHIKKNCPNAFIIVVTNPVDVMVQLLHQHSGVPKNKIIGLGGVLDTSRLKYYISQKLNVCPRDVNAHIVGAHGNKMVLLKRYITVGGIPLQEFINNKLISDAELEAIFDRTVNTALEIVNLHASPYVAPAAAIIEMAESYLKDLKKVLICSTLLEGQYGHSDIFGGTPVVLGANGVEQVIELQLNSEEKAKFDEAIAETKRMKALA

[4] = inhibition of 3D7 malaria parasite growth – strain 3D7 (AID 2306);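 also: 0% = DMSO wells and 100% = chloroquine plus artemisinin control wells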; conditions: P. falciparum 3D7 erythrocytic growth, LDH absorbance, 72 h; at 2 µM; hits give high values
[5] = molecular target: Calcium-dependent protein kinase 1 (Plasmodium falciparum (isolate 3D7)) (UniProt P62344); assay: PfCDPK1 kinase inhibitors, biochemical, TCAMS library (AID 1159585; cut-off not given, nearly all actives have IC50 up to about 0.98 µM;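 also: inhibitors leave more ATP so luminescence rises with inhibition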); conditions: recombinant PfCDPK1, Kinase-Glo ATP depletion luminescence
Sequence of Calcium-dependent protein kinase 1 (Plasmodium falciparum (isolate 3D7)) (P62344 whole entry, looked up): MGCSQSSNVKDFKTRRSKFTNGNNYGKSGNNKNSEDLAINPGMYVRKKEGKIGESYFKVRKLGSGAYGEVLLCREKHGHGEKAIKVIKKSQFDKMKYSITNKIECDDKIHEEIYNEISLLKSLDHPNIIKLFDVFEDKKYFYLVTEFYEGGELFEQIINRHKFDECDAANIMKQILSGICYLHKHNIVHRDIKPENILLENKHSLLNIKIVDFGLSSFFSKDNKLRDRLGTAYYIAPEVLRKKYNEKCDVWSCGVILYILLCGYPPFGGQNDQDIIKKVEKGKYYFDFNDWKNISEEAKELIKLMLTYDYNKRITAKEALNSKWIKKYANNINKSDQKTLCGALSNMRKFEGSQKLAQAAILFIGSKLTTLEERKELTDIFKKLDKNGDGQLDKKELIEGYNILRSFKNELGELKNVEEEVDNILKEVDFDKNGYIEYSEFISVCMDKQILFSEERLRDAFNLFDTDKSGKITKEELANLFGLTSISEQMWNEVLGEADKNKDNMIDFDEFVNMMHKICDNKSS

[6] = molecular target: Plasmodium falciparum protein kinase 6 (PK6, PF3D7_1337100) (UniProt Q8IDW1); assay: PfPK6 kinase inhibitors, biochemical, TCAMS library (AID 1159586); conditions: recombinant PfPK6, Kinase-Glo ATP depletion luminescence
Sequence of Plasmodium falciparum protein kinase 6 (PK6, PF3D7_1337100) (Q8IDW1 1-305): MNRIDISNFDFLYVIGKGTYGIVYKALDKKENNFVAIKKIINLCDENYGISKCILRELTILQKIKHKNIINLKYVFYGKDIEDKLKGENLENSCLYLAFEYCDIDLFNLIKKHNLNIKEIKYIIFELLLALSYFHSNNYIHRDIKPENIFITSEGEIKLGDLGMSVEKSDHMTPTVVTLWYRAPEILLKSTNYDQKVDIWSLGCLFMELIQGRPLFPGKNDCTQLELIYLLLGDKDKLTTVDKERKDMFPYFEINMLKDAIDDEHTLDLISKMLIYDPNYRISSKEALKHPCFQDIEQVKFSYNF

[7] = molecular target: Protein kinase 7 (PK7), Plasmodium falciparum 3D7 (PF3D7_0213400) (UniProt Q7YTF7); assay: inhibition of Plasmodium PK7 catalytic activity – biochemical, TCAMS antimalarial set, Kinase-Glo luminescence (AID 1159587); conditions: recombinant PfPK7, Kinase-Glo ATP depletion luminescence
Sequence of Protein kinase 7 (PK7), Plasmodium falciparum 3D7 (PF3D7_0213400) (Q7YTF7 1-343): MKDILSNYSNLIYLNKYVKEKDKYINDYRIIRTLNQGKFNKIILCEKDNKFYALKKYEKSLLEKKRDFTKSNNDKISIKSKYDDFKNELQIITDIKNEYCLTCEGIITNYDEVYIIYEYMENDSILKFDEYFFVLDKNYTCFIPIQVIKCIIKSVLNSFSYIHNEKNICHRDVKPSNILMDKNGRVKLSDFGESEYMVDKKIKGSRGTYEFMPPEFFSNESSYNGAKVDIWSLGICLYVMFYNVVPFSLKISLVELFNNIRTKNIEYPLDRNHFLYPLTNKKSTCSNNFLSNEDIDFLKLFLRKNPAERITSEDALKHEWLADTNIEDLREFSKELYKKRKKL

[8] = molecular target: Calcium-dependent protein kinase 4 (Plasmodium falciparum (isolate 3D7)) (UniProt Q8IBS5); assay: PfCDPK4 kinase inhibitors, biochemical, TCAMS library (AID 1159588; cut-off not given, nearly all actives have IC50 up to about 0.91 µM); conditions: recombinant PfCDPK4, Kinase-Glo ATP depletion luminescence
Sequence of Calcium-dependent protein kinase 4 (Plasmodium falciparum (isolate 3D7)) (Q8IBS5 whole entry, looked up): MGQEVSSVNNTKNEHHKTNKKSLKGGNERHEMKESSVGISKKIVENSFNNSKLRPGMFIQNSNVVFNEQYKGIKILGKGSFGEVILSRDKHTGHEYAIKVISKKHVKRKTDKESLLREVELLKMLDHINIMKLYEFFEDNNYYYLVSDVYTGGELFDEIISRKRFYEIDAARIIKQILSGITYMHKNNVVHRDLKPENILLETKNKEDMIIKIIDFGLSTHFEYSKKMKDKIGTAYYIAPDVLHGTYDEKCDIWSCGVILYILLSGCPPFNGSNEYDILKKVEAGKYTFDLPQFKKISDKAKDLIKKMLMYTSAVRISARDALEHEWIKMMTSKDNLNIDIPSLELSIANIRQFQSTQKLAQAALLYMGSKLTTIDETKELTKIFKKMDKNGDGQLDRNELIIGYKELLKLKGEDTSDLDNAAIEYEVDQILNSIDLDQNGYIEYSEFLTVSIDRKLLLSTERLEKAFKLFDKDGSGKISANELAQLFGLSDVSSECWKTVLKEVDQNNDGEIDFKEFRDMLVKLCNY

| Compound | growth inhibition [1] | inhibition [2] | inhibition [3] [%] | growth inhibition [4] | outcome [5] | outcome [6] | outcome [7] | outcome [8] |
| --- | --- | --- | --- | --- | --- | --- | --- | --- |
| COc1ccc(CCn2c(=N)c(C(=O)NCc3ccccc3)cc3c(=O)n4cccc(C)c4nc32)cc1 | 37% | 29% | -3 | 102% (active) | inactive | inactive | inactive | inactive |
| O=c1c(NCCCN(Cc2ccc(F)cc2)c2ccccn2)c(NCc2cccnc2)c1=O | 92% (active) | -2% | -2 | 101% (active) | inactive | inactive | inactive | inactive |
| Cc1ccccc1C1CCN(c2ccc(C(=O)Nc3ccccc3)cn2)CC1 | 94% (active) | 53% (active) | -2 | 95% (active) | inactive | inactive | inactive | inactive |
| O=C(CSc1nc2ccccc2c(=O)n1CC1CCCO1)Nc1cc(C(F)(F)F)ccc1Cl (stereo unspecified) | 95% (active) | 12% | -2 | 97% (active) | inactive | inactive | inactive | inactive |
| CN(C)C(=O)c1ccc(CN(Cc2cccc(OC(C)(C)C)c2)Cc2ccc3c(c2)OCCO3)cc1 | 96% (active) | 0% | -2 | 96% (active) | inactive | inactive | inactive | inactive |
| CN1CCC(c2c[nH]c3ccc(NC(=O)Nc4ccc(-c5ccncc5)c(Cl)c4Cl)cc23)CC1 | 19% | 27% | -1 | 102% (active) | inactive | inactive | inactive | inactive |
| COc1ccc2[nH]cc(C3CCN(CCCCCNC(=O)c4ccc(-c5ccccc5)cc4)CC3)c2c1 | 16% | 50% (active) | -8 | 96% (active) | inactive | inactive | inactive | inactive |
| CCCCOc1ccc(-n2c(Nc3ccccc3)nc3cc(S(N)(=O)=O)ccc32)cc1 | 72% (active) | 0% | -6 | 90% (active) | inactive | inactive | inactive | inactive |
| Cc1cccc(CC(N)=NCCCCCCN=C(N)Cc2cccc(C)c2)c1 | 97% (active) | 12% | 3 | 97% (active) | inactive | inactive | inactive | inactive |
| CS(=O)(=O)c1cccc(-c2cnc(N)c3cc(-c4ccc(F)cc4)ccc23)c1 | 33% | 28% | 4 | 91% (active) | inactive | inactive | inactive | inactive |
| CN1CCN(Cc2c(O)ccc3c(=O)c(Oc4ccc(C(C)(C)C)cc4)c(C(F)(F)F)oc23)CC1 | 88% (active) | -13% | 4 | 99% (active) | inactive | inactive | inactive | inactive |
| C[C@@H]1CN(c2cnn(C/C=C/c3ccc(NC(=O)c4ccc([N+](=O)[O-])cc4)cc3)c(=O)c2Cl)C[C@H](C)N1 | 38% | 22% | -3 | 96% (active) | inactive | inactive | inactive | inactive |
| N#Cc1ccc2c(c1)CCN(CCC1CCC(NC(=O)/C=C/c3ccc4[nH]ccc4c3)CC1)CC2 (stereo unspecified) | 27% | 2% | 2 | 93% (active) | inactive | inactive | inactive | inactive |
| O=C(/C=C/c1ccc(Cl)c(Cl)c1)NCCCCCN1CCC(NC(=O)Nc2ccc(F)cc2F)CC1 | 23% | 14% | 2 | 102% (active) | inactive | inactive | inactive | inactive |
| N#Cc1ccc2c(c1)CCN(CCC1CCC(NC(=O)/C=C/c3c[nH]c4ccc(F)cc34)CC1)CC2 (stereo unspecified) | 83% (active) | 18% | 4 | 101% (active) | inactive | inactive | inactive | inactive |
| O=C(/C=C/c1ccc(Cl)c(Cl)c1)NCCCCCN1CCC(NC(=O)Nc2cc(Cl)cc(Cl)c2)CC1 | 5% | 98% (active) | -8 | 94% (active) | inactive | inactive | inactive | inactive |
| Cc1noc(C)c1-c1ccc2c(Nc3ccccc3C(C)(C)C)c(C(=O)NCc3ccc(C(F)(F)F)cc3)cnc2c1 | 50% (active) | 30% | 0 | 99% (active) | inactive | inactive | inactive | inactive |
| O=S(=O)(/C=C/c1ccccc1)N(Cc1ccc(-c2ccc(CNCCc3ccccn3)cc2)cc1)CC1CCCCN1 (stereo unspecified) | 97% (active) | 46% | -4 | 100% (active) | inactive | inactive | inactive | inactive |
| Cc1cc(NN=Cc2ccc(F)cc2)c2cccc(C)c2n1 | 99% (active) | 7% | -6 | 100% (active) | inactive | inactive | inactive | inactive |
| C[C@H](Cc1ccc(OCCCOc2ccc(C[C@@H](C)NC[C@H](O)c3cccc(Cl)c3)cc2)cc1)NC[C@H](O)c1cccc(Cl)c1 | 92% (active) | 99% (active) | 0 | 99% (active) | inactive | inactive | inactive | inactive |
| CC(C)(C)c1cc(N=NC(=O)c2ccncc2)cc(C(C)(C)C)c1O | 99% (active) | 47% | 1 | 99% (active) | inactive | inactive | inactive | inactive |
| Cc1cc(-c2cc(Cl)ccc2Cl)no1 | 97% (active) | 36% | -8 | 96% (active) | inactive | inactive | inactive | inactive |
| CCN(CCN(C)C)Cc1ccc(-c2ccc(NS(=O)(=O)c3cccc(Cl)c3)cc2)cc1 | 40% | 43% | 4 | 97% (active) | inactive | inactive | inactive | inactive |
| CC(C)COc1ccc(Cl)cc1Cc1ccc(-c2nc3ccc(CCN4CCCC4)cc3[nH]2)o1 | 94% (active) | 34% | 1 | 100% (active) | inactive | inactive | inactive | inactive |

| Compound | growth inhibition [1] | inhibition [2] | inhibition [3] [%] | growth inhibition [4] | outcome [5] | outcome [6] | outcome [7] | outcome [8] |
| --- | --- | --- | --- | --- | --- | --- | --- | --- |
| Cc1cc(-c2ccc(Cl)cc2)c2c(N)c(C(=O)Nc3ccc(F)cc3)sc2n1 | 87% (active) | 12% | 0 | 97% (active) | inactive | inactive | inactive | inactive |
| CC(C)C1C(O)=C(c2ccc3ccccc3c2)C(=O)N1Cc1ccsc1 (stereo unspecified) | 82% (active) | 11% | 3 | 88% (active) | inactive | inactive | inactive | inactive |
| CCC1N=C(N)N=C(N)N1OCc1ccc(Cl)c(Cl)c1 (stereo unspecified) | 90% (active) | 54% (active) | -4 | 93% (active) | inactive | inactive | inactive | inactive |
| O=C(Nc1ccc(Cl)c(C(F)(F)F)c1)NC1CCN(CCCCCNC(=O)[C@@H]2C[C@H]2c2ccc(Cl)c(Cl)c2)CC1 | 41% | 79% (active) | -1 | 100% (active) | inactive | inactive | inactive | inactive |
| CCOc1ccc(C(C)NC(=O)Nc2ccccc2)cc1OCC (stereo unspecified) | 95% (active) | 14% | 1 | 96% (active) | inactive | inactive | inactive | inactive |
| Cc1nc(-c2ccc3c(c2)CCN(CCC2CCC(NC(=O)c4cc5cccc(Cl)c5[nH]4)CC2)CC3)no1 (stereo unspecified) | 46% | 36% | 2 | 100% (active) | inactive | inactive | inactive | inactive |
| COc1cc(OC)cc(-c2nn(-c3ccc([N+](=O)[O-])cc3C#N)c(=S)n2CC2CCCO2)c1 (stereo unspecified) | 75% (active) | 9% | 0 | 98% (active) | inactive | inactive | inactive | inactive |
| Cn1nc(-c2ccc(CNC3CCc4ccccc43)cc2)c2cnc(NCCCN3CCCC3)nc21 (stereo unspecified) | 22% | 27% | -4 | 92% (active) | inactive | inactive | inactive | inactive |
| COc1ccc2nccc(N3CCC(O)(CCNCc4ccc5c(n4)NC(=O)CO5)CC3)c2n1 | 24% | 18% | -4 | 100% (active) | inactive | inactive | inactive | inactive |
| CCOc1cc(C(=O)NCc2cccc(C(F)(F)F)c2)ccc1-c1nc2ccc(Cl)cc2[nH]1 | 31% | 7% | -6 | 88% (active) | inactive | inactive | inactive | inactive |
| Cc1[nH]c(C)c(-c2ccc(OCc3ccc(F)cc3)cc2)c(=O)c1Br | 97% (active) | 16% | -2 | 98% (active) | inactive | inactive | inactive | inactive |
| O=c1ccccn1CCCC1CCCCN1 (stereo unspecified) | -1% | -1% | 0 | 96% (active) | inactive | inactive | inactive | inactive |
| CCN(CC)CCCn1c(N)c(-c2nc3ccccc3[nH]2)c2nc(C#N)c(C#N)nc21 | 99% (active) | 8% | 2 | 100% (active) | inactive | inactive | inactive | inactive |
| CCCOc1ccccc1-c1nc2[nH]c3c(c2c(=O)[nH]1)CCN(C)C3 | 70% (active) | 8% | -6 | 87% (active) | inactive | inactive | inactive | inactive |
| Oc1ccc2[nH]c(-c3cccc(F)c3)nc2c1CNCc1ccccc1 | 55% (active) | 29% | -2 | 92% (active) | inactive | inactive | inactive | inactive |
| COc1ccc2ncc(Cl)c(N3CCC(CCNCc4ccc5c(n4)NC(=O)CS5)CC3)c2c1 | 82% (active) | 33% | 0 | 89% (active) | inactive | inactive | inactive | inactive |
| COc1ccc(NC(=O)[C@H](CC(C)C)Nc2cc(C)nc(NCCc3ccccc3)n2)cc1 | 74% (active) | 13% | -2 | 101% (active) | inactive | inactive | inactive | inactive |
| N#Cc1ccc2c(c1)CN(CCCCNC(=O)c1ccc(-c3ccccc3)cc1)CC2 | 10% | -9% | -1 | 96% (active) | inactive | inactive | inactive | inactive |
| CC(=O)c1cccc(S(=O)(=O)NCCCNc2nc3cc(C)cc(C)c3cc2C#N)c1 | 75% (active) | 11% | 1 | 95% (active) | inactive | inactive | inactive | inactive |
| CC1SC(=S)NC1C(=O)O (stereo unspecified) | -1% | 3% | 0 | 94% (active) | inactive | inactive | inactive | inactive |
| Cc1nc(-c2cccc(C(=O)N(Cc3cncn3Cc3cccc(C(F)(F)F)c3)CC3CC3)c2)cs1 | 17% | 7% | 4 | 97% (active) | inactive | inactive | inactive | inactive |
| Oc1ccc(CCNc2nc(NCCCOc3ccccc3-c3cccnc3)nc(N3CCNCC3)n2)cc1 | 1% | 10% | 0 | 92% (active) | inactive | inactive | inactive | inactive |
| CNC(=O)c1cc(S(=O)(=O)Nc2ccc(OC)cc2)cs1 | 48% | 11% | -6 | 95% (active) | inactive | inactive | inactive | inactive |
